Data on 58 compounds can be found in PubChem BioAssay AID588727 (Southern Research Specialized Biocontainment Screening …, 2011).

About 450 (0.13%) of roughly 350,000 compounds were called active. No rule for the calls is given here. Not all results are given here. Measured potencies and affinities stand elsewhere.

The nature of the assay: inhibitors of VEEV TC-83 cytopathic effect, confirmation, Vero cells (AID 588727). Particulars: VEEV TC-83 cytopathic effect inhibition, at 20 µM.
The mark [1] stands for this setting: stronger effect = higher value unless noted.
Where [2] appears, read: measured here: 10K pilot screen inhibition, stronger effect = higher value.

By inhibition is commonly meant the relative decrease from the control value, in per cent. On to `CCOC(=O)CSc1nnc(NC(=O)CN2CCCCC2)s1`, for which the inhibition entry under setting [1] was “inactive”.
For the compound `CC(=O)Nc1ccc(S(=O)(=O)N(C)CC(=O)OC(C)C(=O)NC2(C#N)CCCCC2)cc1` (stereo unspecified), the inhibition under setting [1] is 0.4% (inactive).
Same read-out and setting: the entry for `COc1ccc(NC(=O)COc2ccc(CNCCCN3CCOCC3)cc2OC)cc1` is “inactive”.
The same measure, in the same setting: the figure for `CCOc1cc(CNCCCN2CCOCC2)ccc1OCC(=O)NC(C)(C)C` is 0.44% (inactive); for `COc1ccc(N2CCN(CCCn3c(=S)[nH]c4ncccc4c3=O)CC2)cc1` it is 26.7% (inactive); for `CCCCn1c(=S)[nH]c2ncccc2c1=O` it is 1.76% (inactive).
Same read-out and setting: the figure for `Cc1ccc2oc(=O)cc(/C=C/c3ccccc3)c2c1` is 0.72% (inactive).
`Cc1ccccc1C(=O)NN1C(=O)CSC1=S`: the inhibition under setting [1] was 0.35% (inactive).
On the same count and under the same terms, the entry for `CCc1ccc(C2CC(=O)N(c3cccc(F)c3)C3=C2C(=O)OC3)cc1` (stereo unspecified) is “inactive”; for `Cc1ccc(NC(=O)[C@H](NC(=O)[C@@H]2Cc3ccccc3CN2)c2ccccc2)c(C)c1` it is 1.71% (inactive).
Same read-out and setting: the figure for `Cc1cc(C)cc(NC(=O)[C@H](Cc2c[nH]c3ccccc23)NC(=O)[C@@H]2Cc3ccccc3CN2)c1` is 0.29% (inactive); for `CC(C)C[C@H](NC(=O)[C@@H]1Cc2ccccc2CN1)C(=O)Nc1ccc(C(C)C)cc1` it is 0.75% (inactive); for `Cc1ccc(NC(=O)[C@H](Cc2ccccc2)NC(=O)[C@@H]2Cc3ccccc3CN2)c(C)c1` it is 1.94% (inactive).
On the same count and under the same terms, the entry for `CC(NC(=O)[C@H](Cc1c[nH]c2ccccc12)NC(=O)[C@@H]1Cc2ccccc2CN1)c1ccccc1` (stereo partly specified) is “inactive”; for `COc1ccccc1CNC(=O)[C@H](Cc1c[nH]c2ccccc12)NC(=O)[C@@H]1Cc2ccccc2CN1` it is 0.04% (inactive); for `Cc1cccc(NC(=O)[C@@H](CC(C)C)NC(=O)[C@@H]2Cc3ccccc3CN2)c1` it is “inactive”.
On to `COc1ccc(CNC(=O)[C@H](Cc2c[nH]c3ccccc23)NC(=O)[C@@H]2Cc3ccccc3CN2)cc1`, for which the inhibition result under setting [1] is “inactive”.
The same measure, in the same setting: the figure for `O=C(O)c1cc(S(=O)(=O)Nc2cccc(S(=O)(=O)N3CCCC3)c2)ccc1Cl` is 0.74% (inactive); for `Cc1ccc(C(=O)Nc2cccnc2Oc2ccc(Cl)cc2)cc1` it is 7.89% (inactive); for `O=C(O)c1ccc(Cl)c(S(=O)(=O)N(Cc2ccccc2)c2ccccc2Cl)c1` it is “inactive”.
Consider `CCC(O)CC(C(=O)NNc1ccccc1)C(=O)NNc1ccccc1` (stereo unspecified), for which the inhibition is 1.75% (inactive) (stronger effect = higher value) and 1.77% under setting [2].
Turning to `COc1ccc(OCc2cc(/C=N\NC(=O)c3ccccc3)ccc2OC)cc1`, the inhibition under setting [1] is 7.93% (inactive).
As to `COc1cccc(NC(=O)[C@H](Cc2ccccc2)NC(=O)[C@@H]2Cc3ccccc3CN2)c1`, the inhibition under setting [1] is 2.9% (inactive).
Same read-out and setting: the figure for `COc1cccc(NC(=O)[C@H](CC(C)C)NC(=O)[C@@H]2Cc3ccccc3CN2)c1` is 0.34% (inactive); for `c1ccc(CSc2ncnc3c2ncn3C2CCCCO2)cc1` (stereo unspecified) it is 4.13% (inactive); for `Fc1ccccc1CSc1ncnc2c1ncn2C1CCCCO1` (stereo unspecified) it is 4.89% (inactive).
Same read-out and setting: the figure for `CCOC(=O)C1CCC(=O)C1` (stereo unspecified) is 0.89% (inactive).
The same measure, in the same setting: the figure for `Cn1c(CN2CCCCC2)nc2cc(NS(=O)(=O)c3ccc(F)cc3)ccc21` is 0.17% (inactive); for `C#CCN(C[C@@H]1[C@@H](OC(=O)Nc2cccs2)[C@@H](OC(=O)Nc2cccs2)Cn2c(=O)n(CCCCCC)c(=O)n21)S(=O)(=O)c1ccc(C)cc1` it is “inactive”.
For the compound `C#CCN(C[C@@H]1[C@@H](OC(=O)NC2CC2)[C@@H](OC(=O)NC2CC2)Cn2c(=O)ccc(=O)n21)S(=O)(=O)c1ccc(C)cc1`, the inhibition under setting [1] is 0.49% (inactive).
On to `COc1ccc(-c2c3c(=O)n(C)c(=O)n(C)c3cn2Cc2cccnc2)cc1`, for which the inhibition is 1.95% (inactive) (stronger effect = higher value) and 1.55% under setting [2].
In the case of `CC(C)=CCN1CCN(Cc2coc3ccc(C)cc3c2=O)CC1CCO` (stereo unspecified), the inhibition under setting [1] is 0.54% (inactive).
Still for that read-out and setting: the figure for `Cc1ccc2nc(NC(=O)Cn3nc(C)c([N+](=O)[O-])c3C)sc2c1` is 5.1% (inactive).
On the same count and under the same terms, the figure for `CN1CCN(C(=O)N2c3ccccc3C=Cc3ccccc32)CC1` is 0.28% (inactive).
Same read-out and setting: the figure for `CN(C)CCCNC(=O)c1cc2sc3ccccc3c2s1` is 0.94% (inactive); for `COCCNC(=O)c1cc2sc3ccccc3c2s1` it is 3.33% (inactive).
On to `O=C1/C(=C/c2cccs2)SC(=S)N1CC(=O)N1CCCCC1CCO` (stereo unspecified), for which the inhibition under setting [1] is 2.22% (inactive).
The same measure, in the same setting: the entry for `COC(=O)C/C=C/N(Cc1ccccc1OC)S(=O)(=O)CCl` is “inactive”; for `CN(C)c1ccc(NC2=C(Cl)C(=O)c3ccccc3C2=O)cc1` it is 2.81% (inactive).
Regarding `COc1ccc(NC2=C(NC(C)=O)C(=O)c3ccccc3C2=O)cc1`, the inhibition result under setting [1] was “inactive”.
Still for that read-out and setting: the figure for `O=C(Nc1ccc2ccccc2c1)c1ccccc1[N+](=O)[O-]` is 0.3% (inactive).
For the compound `O=C(NC(=S)NCCN1CCOCC1)c1cccc(Cl)c1`, under setting [1], the inhibition is 2.05% (inactive).
As for `O=S(=O)(NCC1CN(S(=O)(=O)c2c(F)cccc2F)C1)c1ccc2c(c1)OCCO2`, the inhibition under setting [1] was 0.08% (inactive).
As to `Cc1ccc(Nc2nc(=O)c3cccnc3s2)cc1`, under setting [1], the inhibition entry was “inactive”.
With `COc1ccc(OC)c(Nc2nc(=O)c3cccnc3s2)c1`, under setting [1], the inhibition was 4.47% (inactive).
Same read-out and setting: the figure for `CC(=O)c1ccc(Nc2nc(=O)c3cccnc3s2)cc1` is 2.57% (inactive).
Turning to `CC(=O)c1cccc(Nc2nc(=O)c3cccnc3s2)c1`, the inhibition under setting [1] was 3.68% (inactive).
On the same count and under the same terms, the figure for `COCOCCn1cc(CN2CCS(=O)(=O)N(Cc3ccc(-c4cccc(CO)c4)cc3)C(CC(C)C)C2=O)nn1` (stereo unspecified) is 6.1% (inactive).
On the same count and under the same terms, the entry for `CCOC(=O)[C@@H]1[C@H]2COc3ccc(Br)cc3[C@@H]2N2C(=O)N(c3cccc(Cl)c3)C(=O)[C@]12C` is “inactive”.
Take `CCOC(=O)C1=C(NC(=S)NC(=O)c2ccccc2)c2ccccc2CC1(C)CC` (stereo unspecified): the inhibition is 11.4% (inactive) (stronger effect = higher value) and 20.8% under setting [2].
For `CCOC(=O)C1=C(N)c2ccccc2CC1C(C)C` (stereo unspecified), the inhibition result under setting [1] is “inactive”.
Consider `CN1CCN(C(=O)c2ccc3c(c2)N(Cc2cccc(Cl)c2)C(=O)c2ccccc2S3(=O)=O)CC1`, for which the inhibition result under setting [1] was “inactive”.
Same read-out and setting: the figure for `O=C(c1ccc2c(c1)N(Cc1ccc(F)cc1)C(=O)c1ccccc1S2(=O)=O)N1CCN(c2ccccn2)CC1` is 8.23% (inactive); for `Cc1ccc(C)c(CN2C(=O)c3ccccc3S(=O)(=O)c3ccc(C(=O)N4CCN(C)CC4)cc32)c1` it is 0.5% (inactive).
On the same count and under the same terms, the figure for `Cc1ccc(C(=O)N2CCN(c3ccccn3)CC2)cc1C` is 1.05% (inactive); for `CC(=O)C(=Nc1cccc(Cl)c1)NNc1ccccc1C` it is “inactive”.
Regarding `CC(=O)Nc1ccc(C(=O)OCC(=O)c2cccc([N+](=O)[O-])c2)cc1`, the inhibition under setting [1] was 0.91% (inactive).
Same read-out and setting: the entry for `O=C(C[n+]1cccc(NC(=O)c2ccccc2)c1)c1cccc([N+](=O)[O-])c1` is “inactive”.
